Measurements published in PubChem BioAssay AID1240 (Sanford-Burnham Center for Chemical Genomics, 2008).
Screen size: about 50,000 compounds; about 800 (1.6%) showed an effect of 50% or more. The full list was thinned out, with strong results kept by preference.

biological target: Bcl-2-like protein 10 (Homo sapiens) (UniProt Q9HD36); test: TR3 peptide-Bcl-B binding displacers, biochemical primary FP assay, phenotype converters (AID 1240); conditions: GST-Bcl-B / FITC-TR3 peptide fluorescence polarization; stronger effect = higher value; compound at 3.75 mg/L;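 also: 0% = Bcl-B with tracer peptide and DMSO and 100% = tracer peptide lacking Bcl-B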
Sequence (Q9HD36 whole entry, looked up): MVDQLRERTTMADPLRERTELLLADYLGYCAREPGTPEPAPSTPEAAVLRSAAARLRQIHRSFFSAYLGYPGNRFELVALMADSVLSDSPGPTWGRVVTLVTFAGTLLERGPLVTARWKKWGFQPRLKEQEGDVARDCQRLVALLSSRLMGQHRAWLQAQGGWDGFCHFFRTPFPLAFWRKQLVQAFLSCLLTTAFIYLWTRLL

Compound | displacement [%]
Cc1cc(OCC(=O)NC2C3CC4CC(C3)CC2C4)ccc1Br (stereo unspecified) | -6.7
CCCSc1nnc2n(-c3ccc(OC)cc3)c(=O)c3c4c(sc3n12)CCCC4 | 34.9
CCOC(=O)C1=C(C)N=c2s/c(=C\c3ccco3)c(=O)n2C1c1cccc(OC)c1 (stereo unspecified) | -25.3
Cc1cc(NCCCN(C)C)n2c(nc3ccccc32)c1C#N | -13.5
CCCOc1ccc(C2=NNC(=O)CC2)cc1 | 3.6
COc1cc(C2NC(=O)c3c(sc4c3CCN(C)C4)N2)cc(OC)c1OC (stereo unspecified) | 3.2
C=C(NC(C)=O)C(=O)c1ccc([N+](=O)[O-])cc1 | 18.9
C/C(NCc1ccccc1)=C(\C#N)C(=O)NCc1ccccc1 | -2.4
COc1ccc(OC)c(NC(=O)CN(c2ccc(Br)cc2)S(C)(=O)=O)c1 | -12.8
O=S(=O)(NC(c1cccs1)C(Cl)(Cl)Cl)c1ccc(Cl)cc1 (stereo unspecified) | 7
O=C(NC1CCCCC1)c1ccc([N+](=O)[O-])cc1 | 0.7
COC(=O)CN1C(=O)/C(=C/c2cc(OC)ccc2OC)SC1=S | -14.6
COc1ccc(C(=O)CN2CCN(CCN3C(=O)c4cccc5cccc(c45)C3=O)CC2)cc1 | 9.4
CCOC(=O)C1=C(O)/C(=C/c2ccccc2)SC1=Nc1cccc2ccccc12 | 14.5
COc1ccc(C(=O)N=Nc2c(O)[nH]c3c(C)cc([N+](=O)[O-])cc23)cc1 | 115
CCOc1ccccc1N1CCN(C(=O)C(Sc2ccccc2)c2ccccc2)CC1 (stereo unspecified) | -4.4
Cc1cc(Nc2ccc3c(c2)OCO3)n2c(nc3ccccc32)c1C#N | 135
Cc1ccc(C=C2C(=O)c3ccccc3C2=O)o1 | 10.9
Cc1ccc(Sc2ccc(/C=c3\sc4nc5ccccc5n4c3=O)o2)cc1 | 86.8
CSc1nc(N)c(C#N)c(-c2ccccc2)c1C#N | -11
O=C(CN1C(=O)/C(=C/c2cccc(Br)c2)SC1=S)Nc1cccnc1 | 9.6
COc1ccccc1-c1coc2c(CN3CCN(C)CC3)c(O)ccc2c1=O | -1.3
COc1ccc(CCNC(=O)/C=C\c2ccccc2)cc1OC | 6.7

Compound | displacement [%]
NC1=NC(=O)/C(=C\C=C\c2ccccc2)S1 | 154
O=C(Nc1ccccc1)Nc1nnc(Cc2cccc(Br)c2)s1 | 1.9
COC(=O)C1=C(C)NC2=C(C(=O)CC(C)(C)C2)C1c1ccc(OC)cc1OC (stereo unspecified) | 11.9
CC(=O)Nc1cccc(-c2nc3cc(C)ccc3o2)c1C | 99.7
CCN(CC)c1ccc(/C=C2N=C(/C=C/c3ccccc3)OC/2=O)cc1 | -28
N#C/C(=N\Nc1ccccc1F)c1nc(-c2ccccc2)cs1 | 7.2
O=C1C=Cc2ccccc2/C1=N/Oc1ccc2noc3c2c1C(=O)c1ccccc1-3 | 25.9
CCOc1cc(/C=C2\SC(=S)NC2=O)ccc1OC(C)=O | 12
COc1ccc(/C=C/C(=O)c2cccc([N+](=O)[O-])c2)cc1 | 14.9
CCc1ccc(NC(=O)C2CC(=O)N=C(N)S2)cc1 (stereo unspecified) | -2.4
CCc1ccc(/C=C(/C#N)c2nc(-c3ccc(Br)cc3)cs2)cc1 | -3.5
COc1ccc(NC(=O)CCN2C(=O)/C(=C/c3cccs3)SC2=S)cc1 | 82.8
Fc1ccc(-c2noc(-c3ccc(Cl)cc3)n2)cc1 | -6.4
CN(C)CCCNC(=O)/C=C/c1ccc(Cl)cc1 | 14
Cc1cc(Nc2ccc3c(c2)n(C)c(=O)n3C)n2c(nc3ccccc32)c1C#N | 22.5
COc1ccc(C2CC(=O)C3=C(C2)Nc2ccccc2NC3c2cccc(OC)c2OC)cc1OC (stereo unspecified) | -3.7
O=C(O)CCCN1C(=O)/C(=C\c2ccc(-c3cccc([N+](=O)[O-])c3)o2)SC1=S | 59
CCOc1cc(/C=C2\SC(=S)N(CCOC)C2=O)ccc1O | 89.2
N#C/C(=C\c1ccc(F)cc1)c1nn(CCO)c(N)c1C#N | -45.5
CCOC(=O)c1c(C)[nH]c(N=Nc2ccc(C)cc2)c1C | 2.4
Cc1no[n+]([O-])c1COc1ccccc1/C=C1\N=C(c2ccccc2)OC1=O | -3.2
CC(=O)N1C(=S)NC(=O)/C1=C\c1cccnc1 | 93.4
O=c1oc2cc(O)ccc2cc1-c1csc(-c2ccc(-c3ccccc3)cc2)n1 | 116

Compound | displacement [%]
COc1ccc(Cl)cc1NC(=O)c1cccc(F)c1 | -13.8
O=C(NCC1CCCO1)c1ccc(F)c2ccccc12 (stereo unspecified) | -13.5
O=C(COc1ccccc1F)Nc1nc(-c2cccs2)c(NC(=O)c2ccccc2)s1 | 14.6
N#Cc1c(-c2cccc(Br)c2)c(C#N)c2nc3ccccc3n2c1N | 109
CC(=O)N/C(=C\c1ccc(F)cc1)C(=O)NC(C(=O)O)C(C)C (stereo unspecified) | 81.8
Cc1ccc(C(=O)O)cc1-n1c(C)ccc1C | 83.2
Cc1ccc(C)c(S(=O)(=O)Nc2ccc(Cl)cc2)c1 | 9
CC(=O)Nc1ccccc1NC(=O)c1ccc(Cl)cc1 | 11.4
O=C1C(=Cc2ccc(Oc3ccc([N+](=O)[O-])cn3)cc2)C(=O)c2ccccc21 | 4.6
COc1ccc(N(CC(=O)Nc2cccc(Br)c2)S(=O)(=O)c2ccc(C)cc2)c(OC)c1 | -1.5
Cc1c(C(=O)O)cccc1-n1c(C)ccc1C | 85.4
COc1ccc(CCNC(=O)c2ccc(Cl)c(Cl)c2)cc1OC | 6
CC(C)(C)C1CCc2c(sc(NC(=O)c3ccccc3)c2C(N)=O)C1 (stereo unspecified) | 37
CS(=O)(=O)N(Cc1ccc(C(=O)Nc2ccc(CC#N)cc2)cc1)c1ccccc1 | -7
Cc1cc(/C=N/NC(=O)c2ccccn2)c(C)n1-c1cccc(Cl)c1 | -15.5
COc1ccc(C(=O)N2CCN(c3cccc(C)c3C)CC2)cc1OC | 2.4
O=C(NC(=S)Nc1ccc(Cl)c(-c2nc3ccccc3s2)c1)c1ccco1 | 5.8
Cc1cc(N2C(=O)NC(=O)/C(=C\c3ccc(N4CCOCC4)o3)C2=O)ccc1Br | -33.9
O=C1CC(N2CCC(O)CC2)C(=O)N1c1ccc(Cl)cc1 (stereo unspecified) | -4.9
Cc1cccc(-c2noc(-c3ccc(Br)cc3)n2)c1 | -1.7
CCOc1cc(/C=C(\C#N)c2nc3ccccc3s2)ccc1O | 0
COc1cc(/C=C2\C(=O)NC(=O)N(c3ccc(C)cc3)C2=O)ccc1OCc1ccccc1 | 38.6
O=C(Cc1ccc(Br)cc1)N1CCN(c2ccccc2)CC1 | 9.8

Compound | displacement [%]
O=C(/C=C/c1ccc(-c2ccc(Cl)cc2)o1)c1ccccc1 | 41.8
Clc1ccccc1-c1nnc(-c2ccc(-c3ccccc3)cc2)o1 | 5.2
COc1cc([N+](=O)[O-])ccc1-c1ccc(/C=C2/C(=N)N3N=C(C(C)C)SC3=NC2=O)o1 | 77
COc1cc(/C=C2\SC(NC(C)=O)=NC2=O)cc2sc(=O)oc12 | 24.7
O=C(Nc1ccc(NC(=O)c2ccc(-c3ccc(Cl)cc3Cl)o2)cc1)c1ccccc1 | 83.5
Cc1ccc(N2C(=O)NC(=O)/C(=C\c3ccc(N(C)C)c(Br)c3)C2=O)cc1 | 10.1
CCOC(=O)c1ccc(-c2ccc(/C=C3/C(=O)NN(c4cccc(Cl)c4)C3=O)o2)cc1 | -1.9
O=C1CC(c2ccccc2)CC(O)=C1C=Nc1ccc(F)cc1 (stereo unspecified) | -1.2
Cc1cccc(C(C)C)c1NC(=O)COc1ccc(Cl)cc1Cl | 13.3
CCOC(=O)c1c(NC(C)=O)sc2cc(C(C)(C)C)ccc12 | -4.1
Cc1c(C=O)c(=O)oc2c3c4c(cc12)CCCN4CCC3 | 148
CCOc1cc(/C=C2\C=C(c3ccc(Br)cc3)OC2=O)ccc1OC(C)=O | 12.6
COc1ccc(/C=C2\SC(=NCc3ccccc3)N(Cc3ccccc3)C2=O)cc1OC | 7.1
CCc1ccc(-c2nc3cc(NC(=O)c4ccccc4OC)ccc3o2)cc1 | 8.5
CN(C)c1ccc(/C=N/NC(=O)c2ccc(CN3CCOCC3)cc2)cc1Br | 6.3
CN1C(=O)C(=Cc2ccc(-c3cccc(Cl)c3Cl)o2)C(=O)N(C)C1=O | 4.6
Cc1cc(Nc2ccccc2)nn1C(=O)c1ccc(Cl)cc1 | -10.9
COC(=O)c1ccc(NC(=S)NC(=O)/C=C/c2ccc(Br)cc2)cc1 | 13.2
COc1ccc(CC(=O)N=Nc2c(O)n(CN3CCN(C)CC3)c3ccccc23)cc1 | -3
COc1cc(OC)c(C=Nc2ccccc2C(=O)Nc2ccccc2)cc1Br | -6
COC(=O)c1ccc(NC(=O)CC(c2ccccc2)c2ccccc2)cc1 | -0.2
COc1ccccc1OCCOc1cccc(/C=C2/SC(=S)N(C)C2=O)c1 | 95.5
O=C(O)c1cc(C(=O)O)cc(N2C(=O)c3ccc(Oc4cccc([N+](=O)[O-])c4)cc3C2=O)c1 | 3.2

Compound | displacement [%]
COc1cccc(C2C(C(=O)Nc3ccccc3)=C(C)N=c3s/c(=C\c4sccc4C)c(=O)n32)c1 (stereo unspecified) | 46.7
COC(=O)c1ccc(C(=O)OC)c(NC(=O)COc2ccccc2[N+](=O)[O-])c1 | 66.9
CC1=C(C(=O)OC2CCCCC2)C(c2ccc(N(C)C)cc2)NC(=O)N1 (stereo unspecified) | 99.1
Cc1ccc(-c2nc3ccccc3o2)cc1NC(=O)COc1ccccc1[N+](=O)[O-] | -7.1
CC1(C)CC(=O)c2cnc(NC(=O)Cc3ccc(Cl)cc3)nc2C1 | -0.2
Cc1ccc(N2C(=O)/C(=C/c3cc(C)n(C)c3C)C(=O)NC2=S)cc1 | 97
O=CN1CCN(c2nc(-c3ccccc3)c3cc(Cl)ccc3n2)CC1 | 113
COc1ccccc1OCCCN1CCOCC1 | -1.3
Cc1noc2c1/C(=N\O)CC(c1ccccc1)C2 (stereo unspecified) | 2.6
CCOC(=O)c1c[nH]c2cc(C(=O)OC)ccc2c1=O | -19.8
O=C1S/C(=C/c2ccc(Cl)c(Cl)c2)C(=O)N1c1ccccc1 | 17.9
COc1cc(/C=C2/SC(=S)N(CCC(=O)O)C2=O)cc(Br)c1O | -13.7
O=C1OC(c2ccc(F)cc2)=N/C1=C\c1ccc2c(c1)OCO2 | 15.9
Cc1cc(C=C2C(=O)NC(=S)NC2=O)c(C)n1-c1ccc(Br)cc1 | 21
CCOC(=O)C1=C(O)/C(=C/c2ccc(F)cc2)SC1=Nc1ccccc1 | -10.3
CCc1ccc(NC(=O)C(=O)NCCCO)cc1 | 5
C=C(C)C1CC=C(C)/C(=N/NC(=O)c2cccc(C)c2)C1 (stereo unspecified) | 14.9
CCOC(=O)C1=C(C)NC(=O)CC1c1ccccc1I (stereo unspecified) | -10.7
Cc1ccc(S(=O)(=O)/N=C(/NC(=S)N2CCOCC2)c2ccccc2)cc1 | -5.4
